# Screens from PubChem BioAssay.
# A selection: hits, their analogues and other compounds. The true share with any hit is near 8%.
# KB-V1 MDR tox – KB-V1 MDR subline cytotoxicity; KB-V1 MDR cells viability, CellTiter-Glo, 72 h; Potency, µM (doses to about 46.1 µM), actives largely listed as cytotoxic; actives 3.4% (n = 400,000); AID 1347076; also: % is scaled to controls: 0 for no effect and ±100 for the full control effect; nearly all actives have a fitted effect of over 60% in size
#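 Luminescent ATP read-out (CellTiter-Glo, 10 min) measures survival of drug-selected KB-V1 MDR cells after 72 h, 37 degrees C compound exposure. Medium: phenol-red-free DMEM, 10% FBS. Values from fitted concentration-response curves.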
# HT1080 IDH1KD tx – HT-1080 IDH1 knockdown cell toxicity (counter line). HT-1080 IDH1 knockdown viability, ATP luminescence, 48 h. Potency, µM (titrated, usually from 46.1 µM), inactives show top-dose activity, negative = toxicity, usual class: cytotoxic. actives 2% (n = 360,000);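 also: 0% = DMSO wells and -100% = cell-free medium wells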
#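 In this qHTS, HT-1080 cells depleted of IDH1 are exposed for 48 h at 37 °C to compound titrations. Toxicity is scored from CellTiter-Glo luminescence, with DMSO as full viability and medium alone as none.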
# SW480 rereplic – inducers of DNA re-replication in SW480 colon cancer cells | SW480 DNA re-replication, Hoechst DNA content imaging, 48 h | Potency, µM (highest dose often 46.1 µM), inactives show at the highest dose re-replication activation, most hits filed as activators | actives 1.8% (n = 340,000) | AID 624297; also: % of control where 0% means no effect; nearly all actives have a fitted effect of over 55% in size
#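 Hoechst fluorescence of nuclei (405 nm excitation, 500-530 nm emission) measured by plate-scanning imager after 48 hr compound exposure at 37 C; re-replication scored as increased number of nuclei with elevated intensity.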
# KB-3-1 cytotox – KB-3-1 parental cell cytotoxicity. Potency, µM (titrated, usually from 46.1 µM), usual class: cytotoxic. AID 1347075. actives 1.4% (n = 400,000). KB-3-1 viability, CellTiter-Glo ATP luminescence, 72 h; also: % is scaled to controls: 0 for no effect and ±100 for the full control effect; nearly all actives have a fitted effect of over 60% in size
#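 Parental KB-3-1 adenocarcinoma cells in phenol-red-free DMEM with 10% FBS were pin-treated with compounds at several concentrations, incubated 72 h at 37 °C, and viability read by CellTiter-Glo luminescence; concentration-effect curves were fitted after normalization.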
# MCF10A rereplic – inducers of DNA re-replication in MCF 10A breast cells. MCF 10A DNA re-replication, Hoechst nuclear intensity, 48 h. Potency, µM (top dose mostly 46.1 µM), without a hit: at the highest dose activity, positive = re-replication, actives largely listed as activators. actives 2.9% (n = 350,000); also: % of control where 0% means no effect; nearly all actives have a fitted effect of over 50% in size
# HT1080-NT tox – kills 2HG-producing HT-1080-NT fibrosarcoma cells. Potency, µM (series often up to 46.1 µM), without a hit: at the highest dose activity, negative = less viability, most hits filed as cytotoxic. HT-1080-NT fibrosarcoma viability, CellTiter-Glo ATP luminescence, 48 h. actives 1.6% (n = 360,000). AID 686970;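 also: NT is the 2HG producing partner of a matched IDH1 knockdown line; 0% = DMSO-treated cells and -100% = media-only wells without cells; nearly all actives have a fitted effect of over 55% in size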
#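 HT-1080-NT; 750 cells/well; 5% FBS RPMI; 48 h compound, 37 degrees C; CellTiter-Glo luminescence; curve fitting and curve-class assignment.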
# An asterisk follows results filed as active; i = inactive; ? = inconclusive; · = no result shown; ! = not active in a repeat; [ ] = another dose, or the depositor's remark. Calls follow the shape of the dose curve; as a rule, active = well fitted curve in the direction sought with a large enough effect; inconclusive = small, poorly fitted or top-dose-only effect, or another doubt; inactive = no such curve, though single readings can be large; an effect the other way counts as inactive or inconclusive. Potency is read from the fitted curve at half-maximal effect.
SMILES,KB-V1 MDR tox,HT1080 IDH1KD tx,SW480 rereplic,KB-3-1 cytotox,MCF10A rereplic,HT1080-NT tox
CC(=O)c1ccc(N(C(=O)Cn2nnc3ccccc32)C(C(=O)NCc2ccccc2)c2ccccn2)cc1 (configuration not stated),i,18%,-2%,i,-8%,12%
CCOC(=O)c1ccccc1NC(=O)C1CCCO1 (configuration not stated),i,-4%,-54%,i,-6%,-3%
COc1ccccc1C(=O)NCC(=O)N1CCN(C/C=C/c2ccccc2)CC1,8.2µM*,8%,1%,i,10%,-3%
Cc1ccc(NC(=O)c2ccc(NCCCN3CCOCC3)c([N+](=O)[O-])c2)cc1Cl,23µM*,18µM*,?,8.2µM*,?,18µM*
Cc1ccc(-c2csc3ncnc(SCc4ccc(C(=O)O)cc4)c23)cc1,i,-17%,1%,i,?,-4%
Cn1c(NC2CCCCC2)cc(=O)n(C)c1=O,i,8%,3%,i,1%,9%
CCCC[C@@H](CN[C@H](C)CNC)NCC1CCC(C(C)(C)C)CC1 (some centres not stated),?,18µM*,-8%[9.22 µM],?,?,?
C/C(CC(=O)Nc1ccc(Cl)c(C(F)(F)F)c1)=N\NC(=O)c1ccccc1O,18µM*,?,107%,?,?,?
Cc1cc(C)n2cc(CSc3nc4cc(Cl)ccc4o3)nc2n1,i,2%,-7%,i,1%,2%
Cc1ccccc1C(=O)NCC(=O)N1CCN(C/C=C/c2ccccc2)CC1,i,-1%,-4%,i,-1%,6%
CN(CC(=O)Nc1ccc(S(=O)(=O)N2CCCC2)cc1)Cc1ccc(Cl)cc1Cl,13µM*,-14%,·,i,9%,-14%
O=[N+]([O-])c1ccc(O)c2ncccc12,?,16µM*,7.3µM*,?,15µM*!,6.5µM*
CC(=O)c1ccc(NC(=S)NNC(=O)NC2CCCCC2)cc1,i,5%,-4%,i,1%,7%
O=C(Nc1ccc(N2CCN(C(=O)c3ccco3)CC2)c(Cl)c1)c1cc2ccccc2o1,i,15µM*,?,?,9.2µM*,?
O=Nc1ccc(NOC(=O)c2ccccc2Br)cc1,?,0%,?,i,7%,-3%
Cc1ccc(CSc2ccc3nnc(-c4cccnc4)n3n2)cc1,?,-8%,-21%,i,8%,-8%
Cc1ccc(C(=O)N2c3ccccc3NC(=O)C2C)cc1 (configuration not stated),i,3%,4%,i,?,-7%
CCOc1ccc(S(=O)(=O)N(C)c2ccc(OCC(=O)NCc3cccnc3)cc2)cc1,?,-7%,-8%,i,-9%,-3%
CS(=O)(=O)c1nc(-c2ccc(F)cc2)cc(C(F)(F)F)n1,?,8.2µM*,?,?,3.7µM*,21µM*
CCOC(=O)C1=C(C2=CCCCC2)c2ccc(OC)cc2N(S(=O)(=O)C(F)(F)F)C1C(=O)OCC (configuration not stated),i,-6%,10µM*,i,16µM*,-12%
COc1ccc(-c2cc(CCCC(=O)NCCc3cc(OC)ccc3OC)no2)cc1,4.6µM*,-3%,1%,?,7%,0%
COc1ccc(C(CC(=O)Nc2ccc(Cl)cc2F)NC(=O)C(F)(F)F)cc1 (configuration not stated),8.2µM*,?,-10%,i,2%,?
COc1ccc(C(=O)/C=C/C(=O)N(CC(=O)NC2CCCCC2)CC2CCCO2)c(O)c1 (configuration not stated),?,?,-21%,?,12µM*,-22%
CC(=O)Nc1cccc(C(=O)Nc2cccnc2)c1,i,28%,-4%,?,-2%,16%
CCN(CC)C(=O)Oc1ccc2c(=O)c(-c3ccc(OC)cc3)coc2c1,12µM*,4%,?,?,13µM*,-13%
SMILES,KB-V1 MDR tox,HT1080 IDH1KD tx,SW480 rereplic,KB-3-1 cytotox,MCF10A rereplic,HT1080-NT tox
Cc1ccc2nc(-c3ccc(Cl)cc3)c(Cc3ccccc3C(F)(F)F)n2c1,?,6%,·,i,·,3%
COCCCNc1cc(C)nc2ccccc12,i,-11%,3%[9.22 µM],i,-8%,0%
CCOC(=O)C1=C(CS(=O)(=O)c2ccc(OC)c(Cl)c2)NC(=O)NC1c1cccc(OC)c1 (configuration not stated),i,·,·,i,·,·
CCC(CC)NC(=O)c1cccc(Oc2ccccc2)c1,23µM*,-7%,9%,i,2%,-9%
COc1cccc(-c2csc3ncnc(Sc4nnnn4C)c23)c1,?,·,0.33µM*,?,?,·
NC(=O)Cc1ccc(C(=O)c2ccc(Cl)cc2)s1,i,-15%,1%,i,1%,1%
O=S(=O)(c1ccc(Cl)cc1)N1CCC(O)(CN2CCN(Cc3ccccc3)CC2)CC1,i,-9%,0%,i,20µM*,-10%
Cc1ccc(CCNC(=O)CCSCc2ccc(Cl)cc2)cc1,i,-4%,-1%,i,1%,-2%
COc1cc(CNc2ncnc3c2ncn3[C@H]2CN(Cc3cccc(C(F)(F)F)c3)C[C@@H](COC(C)=O)O2)cc(OC)c1OC,i,-28%,·,i,·,-16%
COc1ccc(Nc2nnc(SCc3cn4c(C)cccc4n3)s2)cc1,?,-23%,?,12µM*,?,-15%
C=CC[n+]1c(-c2ccccc2)csc1NC(C)(C)C,i,-4%,-2%,i,11%,1%
CCN(Cc1ccccc1)C(=S)Nc1cc(C(=O)OC)ccc1C(=O)OC,15µM*,3%,5%,i,2%,-7%
